# Laboratory results published in PubChem BioAssay (NCI).
# This is part of a sample that, as a whole, favours compounds with a hit. Of some 83,000 tested, about 20% had one in any assay.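 Compound tested at a single concentration for 48 hours in 96-well plates; a percent growth value below 10 was scored as active.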 Unmarked numbers belong to inactive results. Activity calls are given as the source filed them.
# Assays:
# Assay in all cases: NCI-60 one-dose screen, 48 h (100 = growth as untreated, 0 = no growth, -100 = all killed)
# NCI-H460 lung = conditions: 10 µM unless noted
# 786-0 renal = conditions: 10 µM unless noted
# DU-145 prostate = conditions: 10 µM unless noted
# SF-268 CNS = conditions: 10 µM unless noted
# SF-539 CNS = conditions: 10 µM unless noted
# M14 melanoma = conditions: 10 µM unless noted
# HCT-15 colon = conditions: 10 µM
# SNB-75 CNS = conditions: 10 µM unless noted
# PC-3 prostate = conditions: 10 µM unless noted
# UACC-62 melanoma = conditions: 10 µM unless noted
# SK-MEL-28 melanoma = conditions: 10 µM unless noted
# SN12C renal = conditions: 10 µM unless noted
# OVCAR-8 ovarian = conditions: 10 µM unless noted
# NCI/ADR-RES ovarian = conditions: 10 µM unless noted
# SW-620 colon = conditions: 10 µM unless noted
# MCF7 breast = conditions: 10 µM unless noted
# HCT-116 colon = conditions: 10 µM unless noted
# KM12 colon = conditions: 10 µM unless noted
# HL-60(TB) leukemia = conditions: 10 µM unless noted
# TK-10 renal = conditions: 10 µM unless noted
structure (smiles),measurement,setting,value
O=C(O)CNC(=O)c1ccccc1,growth,NCI-H460 lung,103%
same,growth,786-0 renal,100%
same,growth,DU-145 prostate,119%
same,growth,SF-268 CNS,107%
same,growth,SF-539 CNS,89%
same,growth,M14 melanoma,99.4%
same,growth,HCT-15 colon,98%
same,growth,SNB-75 CNS,93.7%
same,growth,PC-3 prostate,102%
same,growth,UACC-62 melanoma,103%
same,growth,SK-MEL-28 melanoma,107%
same,growth,SN12C renal,107%
same,growth,OVCAR-8 ovarian,113%
same,growth,NCI/ADR-RES ovarian,101%
same,growth,SW-620 colon,99.7%
same,growth,MCF7 breast,104%
same,growth,HCT-116 colon,98.2%
same,growth,KM12 colon,105%
CC(C)(C#N)c1cc(C(=O)Nc2cc(Nc3ncccc3-c3ncnc4nc[nH]c34)ccc2F)cc(C(F)(F)F)c1,growth,HL-60(TB) leukemia,35.3%
CCCC(=O)OCC(COC(=O)CCC)OC(=O)CCC,growth,HL-60(TB) leukemia,100%
CCN1C(=O)N(CC)C2C1NN=c1s/c(=C3\C(=O)N(CCc4ccccc4)c4ccccc43)c(=O)n12 (stereo not drawn),growth,HL-60(TB) leukemia,-46.1% (active)
NC(=O)CN1C(=O)C(Cc2ccc(O)cc2)N=C(c2cccc(O)c2)c2ccccc21 (stereo not drawn),growth,UACC-62 melanoma,80.7% [30 µM]
same,growth,TK-10 renal,106% [30 µM]
same,growth,MCF7 breast,75.5% [30 µM]
CC(C)c1ccc(C(=O)OCCCl)cc1,growth,HL-60(TB) leukemia,85.5%
O=C1Nc2c(ccc(Cl)c2Cl)/C1=C\c1ccc(C(F)(F)F)cc1,growth,HL-60(TB) leukemia,51.8%
CSc1cc(SC)ncn1,growth,HL-60(TB) leukemia,101%
C(=N/Nc1ncc(-c2cc3cc(-c4ccccc4)ccc3o2)s1)/c1cccs1,growth,HL-60(TB) leukemia,96.4%
COc1ccc2c(c1)NC(=O)CN2c1nc(C)nc2ccccc12,growth,HL-60(TB) leukemia,-6.18% (active)
O=[N+]([O-])c1cccc(C(F)(F)F)c1,growth,HL-60(TB) leukemia,109%
CC(=O)N(C)c1ccc([N+](=O)[O-])cc1,growth,HL-60(TB) leukemia,72.8%
COc1nc2ccc(C)cc2cc1-c1nc2c(cnn2-c2ccc(Br)cc2)c(=O)[nH]1,growth,HL-60(TB) leukemia,23.7%
O=C(CCCSc1nc(-c2ccc(Cl)cc2)cc(-c2ccc(Cl)cc2)n1)NO,growth,HL-60(TB) leukemia,-25.4% (active)
COC(=O)C1=C(C(=O)Nc2cccnc2)C2OC1(C(Cc1ccccc1)Oc1ccccc1)C1OC21 (stereo not drawn),growth,HL-60(TB) leukemia,-56.2% (active)
CCCCCCCCCCCCCCCCCC(=O)[O][Sn]([CH2]CCC)([CH2]CCC)[CH2]CCC,growth,HL-60(TB) leukemia,-18.5% (active)
Clc1ccc(CN2COc3c(ccc4cccnc34)C2)cc1Cl,growth,HL-60(TB) leukemia,-63.5% (active)
CCOC(=O)c1[nH]c(C)c(C(C)=O)c1C,growth,HL-60(TB) leukemia,102%
C=C1C(=O)O[C@H]2[C@H]1CC/C(CNS(=O)(=O)c1cccc3ccccc13)=C\CC[C@@]1(C)O[C@@H]21,growth,HL-60(TB) leukemia,-31.9% (active)
O=C1c2cccc3cccc(c23)C(=O)N1N1C(=O)c2cccc3c(NC4CCCCC4)ccc(c23)C1=O,growth,HL-60(TB) leukemia,99.3%
O=C(NNC(=S)Nc1ccccc1)c1ccccn1,growth,HL-60(TB) leukemia,-6.25% (active)
CCN(CC)c1ccc2cc(C(Nc3ccc(Cl)cc3)c3nnnn3C(C)(C)C)c(=O)oc2c1 (stereo not drawn),growth,HL-60(TB) leukemia,96%
COc1ccc2sc(-n3nc4nc5n(c(=O)c4c3N)-c3ccccc3Sc3ccccc3-5)nc2c1,growth,HL-60(TB) leukemia,66.6%
O=C(N=C1C(=O)C2(CCCCC2)C2(N=C(c3ccccc3)OC2=O)C12CCCCC2)c1ccccc1 (stereo not drawn),growth,HL-60(TB) leukemia,71.8%
OC(COCc1ccccc1)COCc1ccccc1,growth,HL-60(TB) leukemia,91.8%
COc1ccc(-c2nn(-c3cccc(NC(=O)c4ccc5c(c4)OCCO5)c3)cc2-c2ccncc2)cc1Cl,growth,HL-60(TB) leukemia,-2.93% (active)
N[C@@H]1CCCN(c2c(/C=C3\SC(=O)NC3=O)cccc2-c2ccccc2)C1,growth,HL-60(TB) leukemia,26.5%
COc1cc(C)ccc1Oc1nc(Nc2ccc(N3CCOCC3)cc2)ncc1N=Cc1cc(C(F)(F)F)cc(C(F)(F)F)c1,growth,HL-60(TB) leukemia,67.4%
COc1ccc(/C=C\c2cc(OC)c(OC)c(OC)c2)cc1OC(=O)c1cccc(Cn2cc(CCOC(=O)c3cccc(Cn4nnc5c4C(=O)c4ccccc4C5=O)c3)nn2)c1,growth,HL-60(TB) leukemia,-21.9% (active)
Cc1nnc(-c2ccc3c(c2)nc(/C=C/c2ccccc2)n3C2CCCCC2)o1,growth,HL-60(TB) leukemia,65.3%
COc1ccc(Cn2cc3c(c2-c2ccccc2)CCc2cnoc2-3)cc1,growth,HL-60(TB) leukemia,4.48% (active)
COc1ccc2c(c1)C(c1c[nH]c3ccccc13)(c1c[nH]c3ccccc13)CCO2,growth,HL-60(TB) leukemia,41.2%
O=C1N=C(c2c(-c3[nH]c(=O)c4ccc(Br)cc4c3O)c(O)c3ccccc3c2O)C(=O)c2cc(Br)ccc21,growth,HL-60(TB) leukemia,45.6%
O=C(NCc1ccco1)C1CN(c2ccc(Cl)cc2)N(c2ccc(Cl)cc2)C1=O (stereo not drawn),growth,HL-60(TB) leukemia,5.03% (active)
